# TRHR PAM: TRH receptor (human) allosteric enhancement. P34981. TRHR cells, fluo-8 calcium fluorescence, EC20 TRH enhancement. enhancement, % at 2 µM. actives 0.66% (n = 360,000). AID 493056; in the data active = enhancement above about 30%; note: 0% is about no effect
#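 TRHR-expressing cells loaded with fluo-8 calcium dye were read kinetically (ex 480/em 530) during compound addition, then stimulated with an EC20 of TRH (10 nM final). Enhancement of the Gq-mediated intracellular calcium response was scored.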
# GLP1R inv ag: GLP-1 receptor (human) inverse agonism. HEK293 GLP-1R CRE-luciferase, luminescence, 24 h; GLP-1R form is constitutively active. Potency, µM (highest dose often 38.3 µM), for the others: at the highest dose activity change, negative = inhibition, actives largely listed as inhibitors. actives 1.6% (n = 410,000). AID 624417; note: potency is the fitted concentration of half-maximal effect; % is set by controls: 0 for no effect and ±100 for the full control effect; nearly all actives have a fitted effect of over 55% in size
#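 Constitutively active GLP-1R drives a cAMP-responsive luciferase in stably transfected HEK293 cells; test compounds are added after overnight (12 h) attachment and left 24 hr, and signal loss in luminescence marks inhibition.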
# HEK293 tox: cytotoxicity counter-screen for GLP-1 receptor inverse agonists; Potency, µM (highest dose often 38.3 µM), inactives show at the highest dose activity change, negative = inhibition, usual class: inhibitors; actives 0.13% (n = 410,000); HEK293 cAMP-luciferase reporter cells, luminescence, 24 h;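 note: loss of luciferase light is scored as toxicity; potency is the fitted concentration of half-maximal effect; % is set by controls: 0 for no effect and ±100 for the full control effect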
#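 Luminescence readout: signal drop marks cytotoxicity. Plated cells grew 12 h at 37 °C, 5% CO2, received 23 nL compound for 24 h, then got luciferase reagent, read after 12 min at RT.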
# TRHR ag: TRH receptor (human) agonism; TRHR cells, calcium flux fluo-8, FDSS agonist mode; activation, % at 2 µM; actives 0.18% (n = 360,000); in the data active = activation above about 30%; note: 0% is about no effect
#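 Agonist-mode FDSS calcium read (Ex 480/Em 530, 1 s cycles) in 1536-well TRHR cells with fluo-8 dye, after 10-cycle baseline and 23 nL compound addition; TRH at EC20 (10 nM final) added afterwards for the enhancer phase.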
# PTHR1 ag: activates the human parathyroid hormone receptor PTHR1; Potency, µM (doses to about 115 µM), for the others: top-dose activation, actives largely listed as activators; AID 743266; Q03431; actives 0.075% (n = 410,000); HEK293 GP2 PTHR1 cells, GloSensor cAMP luminescence, 1 h; note: potency is the fitted concentration of half-maximal effect; nearly all actives have a fitted effect of over 55% in size
# Target sequence (Q03431 whole entry, looked up): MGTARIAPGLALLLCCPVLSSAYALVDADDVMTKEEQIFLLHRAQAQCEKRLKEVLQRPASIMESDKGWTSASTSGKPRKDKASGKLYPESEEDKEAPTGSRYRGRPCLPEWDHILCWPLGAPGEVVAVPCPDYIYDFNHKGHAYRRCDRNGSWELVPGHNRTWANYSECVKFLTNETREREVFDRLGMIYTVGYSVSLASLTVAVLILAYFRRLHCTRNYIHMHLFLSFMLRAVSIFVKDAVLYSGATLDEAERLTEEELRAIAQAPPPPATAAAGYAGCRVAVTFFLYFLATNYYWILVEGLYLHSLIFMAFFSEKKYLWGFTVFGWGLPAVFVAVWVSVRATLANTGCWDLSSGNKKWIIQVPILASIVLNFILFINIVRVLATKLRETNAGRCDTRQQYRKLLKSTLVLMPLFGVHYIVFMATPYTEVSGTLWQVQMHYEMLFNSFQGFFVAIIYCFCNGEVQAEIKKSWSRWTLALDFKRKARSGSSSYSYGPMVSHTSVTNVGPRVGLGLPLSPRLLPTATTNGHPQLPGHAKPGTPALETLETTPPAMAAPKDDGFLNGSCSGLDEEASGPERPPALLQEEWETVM
#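 HEK-293-derived GP2 cells expressing PTHR1 and a GloSensor cAMP reporter, 3,000/well, plated overnight, given luciferin plus IBMX (each 0.5 mM as added) for 1 h at 37 °C, then compound for 1 h at 37 °C. Luminescence was read after 15 min at room temperature.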
# GLP1R ag: agonists of human GLP-1 receptor; P43220; HEK293 GLP-1R CRE-luciferase, luminescence, 4-6 h; cells express a hypersensitive GLP-1R form; Potency, µM (doses to about 45.6 µM), without a hit: at the highest dose activation, hits mostly activators; actives 0.007% (n = 380,000); note: potency is the fitted concentration of half-maximal effect; % of control where 0% means no effect
# * marks the source's active call; other numbers are inactive results; i = inactive; ? = inconclusive; nt = no result given; [ ] = dose if it differs, or a comment. In the library only some 2.4% were active in any assay of this set; here they are far more common. Unless noted, calls come from the whole dose curve; as a rule, active = well fitted curve in the direction sought with a large enough effect; inconclusive = small, poorly fitted or top-dose-only effect, or another doubt; inactive = no such curve, though single readings can be large; an effect the other way counts as inactive or inconclusive.
SMILES,TRHR PAM,GLP1R inv ag,HEK293 tox,TRHR ag,PTHR1 ag,GLP1R ag
CC(C)(C)c1ccc(Cn2c(=O)cnc3ccccc32)cc1,1,5µM*,?,-1,-31%,7%
CCOC(=O)C1=C(CNCc2ccccc2Cl)NC(=O)NC1c1cccc([N+](=O)[O-])c1 (stereo not given),7,?,-5%,-1,-41%,13%
CCCCn1cc(S(=O)(=O)c2ccc(Cl)cc2)c(=O)c2cc(F)c(N3CCCC(C)C3)cc21 (stereo not given),-17,1%,1%,-1,0%,nt
CCc1nc2ccc(C(=O)NCCc3c[nH]c4ccccc34)cn2c1N(C=O)CCC(C)C,nt,5.6µM*,?,nt,-21%,0%
O=C1CN(C(=O)c2ccc(Br)o2)C(c2ccccc2)c2cc(Cl)ccc2N1 (stereo not given),-2,?,4%,3,-38%,6%
O=C(CSCc1nc2ccccc2[nH]1)Nc1ccc2ccccc2c1,2,0%,0%,0,i,5%
O=C(CCC1CCCN(C(=O)c2cc3ccccc3o2)C1)NCc1ccc(F)c(F)c1 (stereo not given),nt,?,17%,nt,-46%,-1%
O=C(NCCc1cn2ccccc2n1)c1cc(COc2ccc3ncccc3c2)on1,7,13µM*,-4%,0,-41%,1%
NC(=O)OC[C@@H]1[C@H](NC(=O)/C(=N/OCC(=O)O)c2csc(N)n2)C(=O)N1S(=O)(=O)O,nt,nt,nt,nt,nt,-1%
CC1CCCCC1NC(=O)CO/N=C/c1ccccc1OC(F)F (stereo not given),-5,10µM*,0%,0,-16%,25%
Cc1ccc(Sc2c(C=O)c3ccccc3n2C)cc1,-1,5.6µM*,?,0,i,-22%
CSC1=NSC2=NC(=O)/C(=C\c3cccs3)C(=N)N12,-4,2%,-18%,1,-39%,8%
Cc1ccc(C)c(NC(=O)CSc2cccc3cccnc23)c1,-9,-21%,-7%,0,-31%,1%
C/C(=N\NC(=O)c1cccc(S(=O)(=O)N2CCCC2)c1)c1ccc(F)cc1,8,-1%,14%,1,-12%,-7%
O=C(NCc1ccncc1)NC1CCCCC1,5,19%,11%,3,-31%,-4%
CC(C)c1ccc(/C=C2\SC(=S)N(CCC(=O)NCCCn3ccnc3)C2=O)cc1,7,2.5µM*,?,0,?,-2%
COc1ccc(NC(=O)C(c2ccc(OC)cc2)N(C)C(=O)c2cnccn2)cc1 (stereo not given),-2,1%,-14%,0,-4%[57.5 µM],1%
Cc1cc(-c2n[nH]c(=S)n2/N=C/c2ccc(C)o2)n[nH]1,40*,-14%,0%,0,10%,2%
Cc1ccc(C(=O)NCCNS(=O)(=O)c2ccccc2)cn1,39*,8%,4%,0,i,0%
CN1CCN(C(=O)c2ccc(S(=O)(=O)Nc3ccccc3)cc2)CC1,-7,12%,-1%,0,-32%,-4%
CC(C)NC(=O)NC(=O)COC(=O)c1c2c(nc3ccccc13)CCC2,0,10µM*,?,0,-43%,6%
CC(C)CC(=O)NC(c1ccccc1Cl)c1c(O)ccc2ccccc12 (stereo not given),-3,8.9µM*,-33%,0,i,-5%
COC(=O)c1[nH]c2cc(C)ccc2c1NC(=O)CN1CCCc2ccccc21,-7,-18%,-13%,1,i,-51%
COc1ccc(C2(CNC(=O)C(=O)Nc3ccc(F)cc3)CCCC2)cc1OC,32*,17%,-2%,1,-46%,nt
CCCCN1CC(COCc2ccccc2)Oc2cccc(Oc3ccccc3)c2S1(=O)=O (stereo not given),nt,?,13%,nt,12%,0%
SMILES,TRHR PAM,GLP1R inv ag,HEK293 tox,TRHR ag,PTHR1 ag,GLP1R ag
COc1ccccc1N1CCN(C(=O)c2ccc3[nH]c4c(c3c2)CCCC4)CC1,1,10µM*,4%,0,-72%,1%
CC(C)(C)OC(=O)[C@H](Cc1ccccc1)NC(=O)c1nc[nH]c1C(=O)N1CCN(C(=O)OC(C)(C)C)CC1,-7,4.5µM*,-8%,-1,i,-3%
COc1cc(/C=C/c2ccc3c(Br)cc(Br)c(O)c3n2)ccc1O,5,7.9µM*,?,11,i,-6%
O=C1c2ccccc2C2=Nc3ccccc3SC(c3cccc(F)c3)C12 (stereo not given),-30,?,7.9µM*,0,-25%,-5%
COc1ccc(/C=C2\OC(=O)c3c(OC)cccc32)cc1OC,6,208%,389%,-1,-15%[57.5 µM],5µM*
COc1ccc(C(CCNCc2ccc(N(C)C)cc2)c2ccccc2OC)cc1 (stereo not given),2,10µM*,?,0,-20%,15%
Cc1ccccc1-n1nnnc1SCC(=O)Nc1ccc(S(=O)(=O)N2CCCC2)cc1,6,11µM*,-13%,1,-19%[57.5 µM],3%
CC(C)Oc1ccc(C(=O)/C(=C\c2cccs2)c2nc3ccccc3o2)cc1,-2,7.1µM*,9%,0,-13%,8%
Cc1ccccc1OCCN1CCC(Cc2ccccc2)CC1,-6,8.9µM*,-19%,1,i,4%
CC1CN(C(=O)c2ccccc2OCc2ccc(Cl)cc2Cl)CC(C)O1 (stereo not given),4,10µM*,20%,1,-16%,10%
COc1ccccc1NC(=O)c1cnc2n(c1=O)CCS2,7,24%,-4%,0,-51%[57.5 µM],-5%
CC(=O)O[C@H]1[C@@H](O)[C@H](O)[C@H](Oc2c(O)c(C)c3c4c2[C@@H](C)CC[C@@H]4[C@@H](C)C[C@H]3C=C(C)C)O[C@H]1C,nt,11µM*,?,nt,i,-2%
COc1cccc(/C=c2\s/c(=C/C(=O)c3ccc(C)cc3)[nH]c2=O)c1OC,1,26%,14%,4,i,2%
CCCCN(CCCNC(=O)c1ccc(Sc2ccc(Cl)cc2)c(NC(C)=O)c1)c1ccccc1,-6,?,-4%,0,i,nt
Cc1ccc(OCc2cc(C(=O)N3CCCCCCC3)no2)cc1C,-5,?,4%,0,-9%,18%
O=C(NCc1ccccc1Cl)c1ccc2nc([C@@H]3O[C@H](CO)[C@H](O)[C@H](O)[C@H]3O)[nH]c2c1,nt,10%,3%,nt,-20%,3%
CN1CCN(c2ccc(NC(=O)CSc3nnnn3-c3ccccc3F)cc2)CC1,-4,2.8µM*,-9%,0,i,-1%
O=C(Nc1ccc(-c2cc(C(F)(F)F)nn2-c2ccccc2)cc1)c1cccc(F)c1,-11,?,-20%,2,-18%,nt
CC(C)CN(CC(C)C)C(=O)c1cccc(S(=O)(=O)N2CCc3ccccc32)c1,-7,?,?,-1,-7%,6%

# Assay outcomes: PubChem, National Center for Advancing Translational Sciences (NCATS)
